VACV Venus inh: inhibitors of vaccinia virus (Venus reporter); Potency, µM (highest dose often 36.5 µM), actives largely listed as inhibitors; Vaccinia virus Venus reporter expression, fluorescence; actives 0.46% (n = 330,000); calls by dose curve; tested in A549 cells; note: nearly all actives have a fitted effect of over 30% in size
FMDV antiviral: blocks foot and mouth disease virus. FMDV antiviral cell-based qHTS. AID 1159524. Potency, µM (top dose mostly 57.9 µM), hits mostly inhibitors. actives 1.2% (n = 410,000); calls by dose curve; tested in HEK293T cells; note: read-out not given here; nearly all actives have a fitted effect of over 45% in size
Vaccinia mCherry: vaccinia inhibition (mCherry reporter); Vaccinia virus mCherry reporter infection, fluorescence; Potency, µM (highest dose often 36.5 µM), usual class: inhibitors; actives 0.63% (n = 310,000); AID 720579; calls by dose curve; tested in A549 cells; note: nearly all actives have a fitted effect of over 35% in size
HCMV antiviral: human cytomegalovirus inhibition; HFF cells, HCMV-luciferase reporter, 72 h; stronger effect = lower value; actives 4.5% (n = 410,000); activity change, negative = inhibition, % at 57.5 µM; in the data active = activity change below about -60%; inconclusive = no clear call, values can overlap the other calls; inactive = above about -39%
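After 16 h attachment at 37C, HFF cells received test compound and HCMV-luciferase (1 PFU/cell); reporter luminescence read 72 h later, data normalized against buffer-only and known inhibitor Salinomycin.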
MARV entry inh: blocks Marburg virus binding to or entry into cells | Marburg virus pseudotyped entry inhibition, cell reporter | Potency, µM (highest dose often 37.8 µM), actives largely listed as inhibitors | actives 1.8% (n = 300,000) | AID 540276; calls by dose curve; tested in HEK293 cells
Lassa entry inh: inhibitors of Lassa virus binding or cell entry; Lassa virus pseudotype entry inhibition, cell reporter; Potency, µM (highest dose often 37.9 µM), actives largely listed as inhibitors; actives 1.2% (n = 300,000); calls by dose curve; tested in HEK293 cells; note: nearly all actives have a fitted effect of over 50% in size
Hits are given with their value; - = inactive; ? = inconclusive; . = no result given; + = active, no number. Rows were chosen to be rich in hits. Some 6.5% of all compounds tested hit in one or more screens of this group.

SMILES	VACV Venus inh	FMDV antiviral	Vaccinia mCherry	HCMV antiviral	MARV entry inh	Lassa entry inh
CC1(C(=O)NCc2cccc(C(F)(F)F)c2)CCN1Cc1ccc2ccccc2c1 (stereo not given)	-	-	-	-72	.	.
CSc1ccc(CN(C)C(=O)c2cccc(S(=O)(=O)N3CCN(Cc4ccccc4)CC3)c2)cc1	-	15.8µM	-	?	?	-
O=C(Nc1ccccc1Br)C1CCN(S(=O)(=O)c2cccs2)CC1	-	-	-	-75	?	-
CC(=O)N1CCN(C2=Nc3cccc4cccc2c34)CC1	-	.	-	-	-	-
CCCC(C)NC(=O)C1CCN(S(=O)(=O)c2ccccc2)CC1 (stereo not given)	-	-	-	-	-	-
CC(C)NC(=O)CSc1c2c(nc3ccccc13)CCCC2	-	-	-	-72	-	-
COc1ccc(OC)c(-c2cc(Cl)c3c(c2)CC(CNC(=O)c2cnn4cccnc24)O3)c1 (stereo not given)	-	-	-	.	.	.
CC/C(=N/Nc1cccc(C)c1)c1cnnc(SC)n1	-	?	?	-67.9	?	-
COc1cccc(Nc2ncc3ncc(=O)n(C)c3n2)c1	.	-	.	.	.	.
CC(C)c1ccc(Nc2cc3[nH]c(-c4cccc(F)c4)cc3cn2)cc1	.	.	.	-	.	.
O=C(/C(=C/c1ccc(Cl)cc1)c1nc2ccccc2[nH]1)c1ccccc1	?	?	?	-96	?	4.1µM
Cc1cc(NC(=O)COC(=O)c2c(C)nn(-c3ccccc3)c2C)no1	.	-	.	-	?	18.3µM
COC(=O)C1=C(C)NC(C)=C(C(=O)OC(C)(C)CN(C)CCC(c2ccccc2)c2ccccc2)C1c1cccc([N+](=O)[O-])c1 (stereo not given)	.	.	.	.	?	8.2µM
Cc1cc2c(=O)n(Cc3ccco3)c(SCC(=O)c3ccc(Cl)s3)nc2s1	.	?	.	-65	?	?
CCCCCCCCCCCCCCC(C(=O)O)C(O)(CC(=O)OC)C(=O)O (stereo not given)	-	-	-	.	.	.
Cn1c(CNc2nc3ccccc3n2CCN2CCCCC2)nc2ccccc21	?	-	-	-	2.8µM	-
O=C(CSc1nccn1-c1cccc(Cl)c1)Nc1cccc(C(F)(F)F)c1	-	-	-	-	.	-
COc1ccccc1C(=O)NCC(=O)N/N=C/c1cc(Br)ccc1OC(=O)/C=C\c1ccco1	.	-	.	-	-	-
CN(C(=O)c1ccccc1)c1nc2ccccc2s1	-	-	.	-	8.9µM	?
CCOC(=O)N/N=C\c1ccc([N+](=O)[O-])o1	?	.	-	?	-	-
Cc1c(C(=O)N(C)C2CCOC2)cnn1-c1ncc2c(n1)-c1ccccc1CCC2 (stereo not given)	-	-	-	.	.	.
O=C(NCC1OCCc2ccccc21)c1ccc(NC(=O)c2ccc(Cl)cc2)cc1 (stereo not given)	?	-	?	-82.1	-	?
Cc1cc2c(cc(C(=O)OCC(=O)NCc3cccs3)n2C(C)C)o1	-	.	-	.	?	9.2µM
O=C(Nc1ccc(F)c(F)c1)c1cnn2c1NC(=C1CC1)C=C2C(F)(F)F	-	.	-	.	.	.
COc1ccc(OC)c(/C=C2\C=Cc3ccccc32)c1	-	.	-	.	.	.
SMILES	VACV Venus inh	FMDV antiviral	Vaccinia mCherry	HCMV antiviral	MARV entry inh	Lassa entry inh
Cn1c(=O)c2c(nc(NCCc3ccccc3)n2Cc2ccc(Cl)cc2)n(C)c1=O	?	?	?	-82	-	-
CCCC(=O)NC(c1ccc(OC)cc1)c1ccc2cccnc2c1O (stereo not given)	?	-	8.9µM	-99	?	?
Cc1ccc2c(C(=O)CNc3nc(C)c(C)s3)c(C)[nH]c2c1	-	.	-	.	.	.
CC1CCN(C(=O)c2ncn3c2C(=O)NC[C@H]3C)CC1	.	.	.	-	.	.
COc1ccc(CN2CCCC(n3cc(C(=O)NC4CCCC4)nn3)C2)c(O)c1 (stereo not given)	-	-	-	.	.	.
CN(C)c1ccc(/C=C/c2nc3ccccc3s2)cc1Cl	-	.	-	.	.	.
Cc1cc([N+](=O)[O-])ccc1NC(=O)C[n+]1ccc(N(C)C)cc1	-	-	-	-99.9	-	-
Fc1cccc(F)c1/C=C/c1ccc2ccccc2n1	-	-	-	-	?	?
Cc1ccc(N(CC(=O)NCCc2ccccc2)S(=O)(=O)c2c(C)noc2C)cc1	-	.	-	-	?	?
COc1ccc(S(=O)(=O)NCc2cccnc2)cc1OC	-	-	-	-	-	-
COC(=O)CN1C(=O)CSc2ccc(S(=O)(=O)Nc3c(C)cc(C)cc3C)cc21	-	-	-	-	.	-
CCCC12CN3CC(CCC)(CN(C1)C3c1ccc(OCc3ccccc3)cc1)C2=O (stereo not given)	-	-	-	-	-	-
CCCN(CCC)c1ncnc2nc[nH]c12	-	-	?	-88	.	.
CCCCn1c(O)c(/C(CC)=N/N2CCCCC2c2cccnc2)c(=O)[nH]c1=S (stereo not given)	-	-	-	-63	?	?
c1ccc(N2CCN(c3ncnc4c3nc3n4CCCC3)CC2)cc1	?	14µM	-	-68	.	?
Cc1ccc(CNc2nc(CN3CCCCC3c3cccnc3)nc3ccccc23)o1 (stereo not given)	-	-	-	.	.	.
COc1cccc(N2CCN(C3CCCC(C)C3)CC2)c1 (stereo not given)	.	-	.	-	-	-
Cc1nnsc1C(=O)N/N=C/c1ccc(OC(F)(F)F)cc1	-	-	-	-61	-	?
Cc1ccccc1C(=O)N1CCC2CC1c1cc(-c3ccc(F)cc3)ccc12 (stereo not given)	-	31.6µM	-	-	.	.
CCOC(=O)C1CCN(C(=O)c2c(C)oc3c2C(=O)c2ccccc2C3=O)CC1	14µM	28µM	14µM	-	-	?
O=C(NCc1ccccn1)c1cnn(-c2nccc(-c3ccccc3F)n2)c1C1CC1	-	-	-	.	.	.
COc1ccc(NS(=O)(=O)c2ccc(C(=O)N3CCCCCC3)cc2)cc1	-	-	-	-74	?	?
N#CC1=C2N=C(N)c3ccccc3N2C2=C(C(=O)CCC2)C1c1cccc(Cl)c1 (stereo not given)	.	-	.	-70	?	?
Brc1ccccc1/C=N/Nc1ccc2ccccc2n1	-	-	-	-	11.2µM	?
Cc1ccccc1/C=C/C1=NCCN1	-	-	-	-	11µM	?
CS(=O)(=O)c1ncc(Cl)c(C(=O)Nc2ccc(OC(F)F)cc2)n1	?	20µM	?	.	?	?
O=C(c1cccc(S(=O)(=O)N2CCc3ccccc32)c1)N1CCN(c2ccccc2)CC1	-	-	-	?	?	4µM
Oc1ccc(N2Cc3ccccc3C2)cc1	-	-	?	.	?	?
